Among the test systems are NCI-H23 lung; NCI-H322M lung; HOP-62 NSCLC; NCI-H460 lung; HOP-92 NSCLC; NCI-H522 lung; A549/ATCC NSCLC; 786-0 renal; COLO 205 colon; DU-145 prostate; K-562 leukemia; MALME-3M melanoma; MDA-MB-231 breast; RXF 393 renal; SF-268 CNS; SF-295 CNS; SF-539 CNS; UACC-257 melanoma; M14 melanoma; HCT-15 colon.
Assay in all cases: NCI-60 one-dose screen, 48 h (100 = growth as untreated, 0 = no growth, -100 = all killed)
What all share (conditions): 10 µM unless noted

This is part of a sample that, as a whole, favours compounds with a hit. Of some 83,000 tested, about 20% had one in any assay.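 Cell lines were cultured in 96-well plates, exposed to a single compound concentration, and assessed for percent growth 48 hours later.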 A number with no mark means an inactive call. The source made the active and inactive calls. How the source made its calls: active means growth percent below 10; inactive means the rest.

In the case of `Clc1ccc(COc2ccc(Nc3ncnc4onc(-c5ccccc5)c34)cc2)cc1`, the growth with NCI-H23 lung is 87.1%; in the assay with NCI-H322M lung, 82.8%; in the assay with HOP-62 NSCLC, 91.2%; in the assay on NCI-H460 lung, 61%; in the assay on HOP-92 NSCLC, 82.9%; in the assay with NCI-H522 lung, 71.3%. The growth in the assay with A549/ATCC NSCLC is 82.8%; in the assay on 786-0 renal, 90.7%; with COLO 205 colon, 93.5%; in the assay on DU-145 prostate, 72.7%; in the assay on K-562 leukemia, 89.9%; in the assay with MALME-3M melanoma it was 92.7%. Moreover, the growth was 76.5% with MDA-MB-231 breast; 95.5% with RXF 393 renal; 89.2% in the assay on SF-268 CNS; 93.7% in the assay on SF-295 CNS; 97% with SF-539 CNS; 85.6% in the assay with UACC-257 melanoma. Also, the growth in the assay with M14 melanoma is 76%; in the assay on HCT-15 colon it was 84.2%.
Consider `O=C(NC1CCCCC1)C(c1cccs1)N(CCc1ccccc1)C(=O)c1ccco1` (stereo not given), for which the growth in the assay on NCI-H23 lung is 86.1%; with NCI-H322M lung it was 96.5%; with HOP-62 NSCLC it was 90.6%; with NCI-H460 lung, 103%; with HOP-92 NSCLC it was 75.5%; in the assay with NCI-H522 lung, 65.2%. Moreover, the growth is 92.2% in the assay with A549/ATCC NSCLC; 91.1% in the assay on 786-0 renal; 96.1% with COLO 205 colon; 103% in the assay on DU-145 prostate; 82.8% with K-562 leukemia; -11.2% (active) in the assay with MALME-3M melanoma. The growth was 98.5% in the assay with MDA-MB-231 breast; 97.3% in the assay with RXF 393 renal; 92.6% in the assay on SF-268 CNS; 84.7% in the assay on SF-295 CNS; 90.9% in the assay with SF-539 CNS; 98.6% in the assay with UACC-257 melanoma. Also, the growth in the assay with M14 melanoma is 93.7%; with HCT-15 colon, 93.4%.
Consider `CCOC(=O)c1sc(-c2ccc(OS(=O)(=O)c3cccs3)c(C=O)c2)nc1C`, for which the growth in the assay with NCI-H23 lung was 11.4%; in the assay on NCI-H322M lung, 47.3%; in the assay on HOP-62 NSCLC it was 22.5%; in the assay on NCI-H460 lung it was 3.56% (active); with HOP-92 NSCLC, 11.9%; with NCI-H522 lung, -2.27% (active). Also, the growth is 32.5% in the assay on A549/ATCC NSCLC; 5.71% (active) in the assay with 786-0 renal; 79.6% in the assay with COLO 205 colon; 8.94% (active) in the assay with DU-145 prostate; 4.3% (active) with K-562 leukemia; -5.26% (active) in the assay on MALME-3M melanoma. Further, the growth in the assay with MDA-MB-231 breast is -16.8% (active); with RXF 393 renal it was 19%; in the assay on SF-268 CNS, 9.2% (active); with SF-295 CNS it was -8.21% (active); with SF-539 CNS, -26.2% (active); in the assay with UACC-257 melanoma, 32.1%. The values for the growth in the assay with M14 melanoma and with HCT-15 colon were -17.6% (active) and 1.42% (active), respectively.
Turning to `CC(C)[C@H](NC(=O)Cn1cc(C(=O)O)nn1)C(=O)O`, the growth was 97.3% in the assay with NCI-H23 lung; 99.9% in the assay on NCI-H322M lung; 108% with HOP-62 NSCLC; 106% in the assay with NCI-H460 lung; 99.2% in the assay with HOP-92 NSCLC; 104% in the assay with NCI-H522 lung. Also, the growth in the assay on A549/ATCC NSCLC was 97%; in the assay on 786-0 renal, 104%; in the assay with COLO 205 colon, 119%; in the assay on DU-145 prostate it was 114%; in the assay on K-562 leukemia, 118%; with MALME-3M melanoma, 101%. The growth with MDA-MB-231 breast was 97.6%; in the assay on RXF 393 renal, 112%; in the assay with SF-268 CNS, 115%; in the assay with SF-295 CNS, 93%; with SF-539 CNS it was 105%; with UACC-257 melanoma it was 99.6%. The growth is 108% in the assay on M14 melanoma and 100% in the assay with HCT-15 colon.
Take `O=C(CCc1nnc2sc(COc3ccccc3)nn12)c1nc2ncccc2[nH]1`: the growth in the assay on NCI-H23 lung is 85.4%; in the assay with NCI-H322M lung, 91.9%; in the assay with HOP-62 NSCLC, 90.7%; in the assay with NCI-H460 lung, 93.3%; in the assay with HOP-92 NSCLC, 93.6%; with NCI-H522 lung, 79.4%. Besides, the growth is 107% with A549/ATCC NSCLC; 108% with 786-0 renal; 107% in the assay on COLO 205 colon; 106% with DU-145 prostate; 107% with K-562 leukemia; 91.4% with MALME-3M melanoma. Moreover, the growth in the assay on MDA-MB-231 breast is 91.8%; in the assay with RXF 393 renal, 98.4%; in the assay with SF-268 CNS, 96%; in the assay on SF-295 CNS, 103%; with SF-539 CNS, 100%; in the assay on UACC-257 melanoma it was 98.9%. In addition, the growth with M14 melanoma was 95.6%; in the assay with HCT-15 colon, 100%.
In the case of `COc1cccc(/C=C/C(=O)c2c(C)nc3ccccc3c2/C=C/c2ccccc2)c1OC`, the growth is 31.2% with NCI-H23 lung; 45.3% in the assay on NCI-H322M lung; 55.2% in the assay with HOP-62 NSCLC; 2.78% (active) with NCI-H460 lung; 60.7% in the assay with HOP-92 NSCLC; 3.88% (active) in the assay with NCI-H522 lung. For the same compound, the growth in the assay with A549/ATCC NSCLC was 30.9%; in the assay with 786-0 renal, 42.4%; in the assay with COLO 205 colon, 56.3%; in the assay with DU-145 prostate, 4.24% (active); with K-562 leukemia it was 9.13% (active); in the assay with MALME-3M melanoma it was 69.1%. Further, the growth is 20.9% in the assay on MDA-MB-231 breast; 15.4% with RXF 393 renal; 38.8% in the assay with SF-268 CNS; 46.5% in the assay on SF-295 CNS; 58.8% with SF-539 CNS; 46.1% in the assay on UACC-257 melanoma. Moreover, the growth in the assay with M14 melanoma is 36.3%; with HCT-15 colon, 5.81% (active).
With `Cc1ccc(CN2CCC(C(=O)Nc3ccc(-c4cc5ccccc5[nH]4)cc3)CC2)o1`, the growth in the assay on NCI-H23 lung was 69.6%; with NCI-H322M lung, 95.1%; with HOP-62 NSCLC, 97.9%; in the assay on NCI-H460 lung, 27.9%; in the assay on HOP-92 NSCLC, 36.8%; with NCI-H522 lung, 72%. For the same compound, the growth was 33.7% in the assay with A549/ATCC NSCLC; 38.4% in the assay with 786-0 renal; 83.4% in the assay with COLO 205 colon; 60.2% in the assay on DU-145 prostate; 3.08% (active) in the assay on K-562 leukemia; 77.9% with MALME-3M melanoma. In addition, the growth in the assay on MDA-MB-231 breast is 60.7%; in the assay with RXF 393 renal it was 54.6%; with SF-268 CNS, 66.6%; in the assay with SF-295 CNS, 17.2%; with SF-539 CNS it was 84.3%; in the assay with UACC-257 melanoma, 85.4%. Besides, the growth is 41.9% with M14 melanoma and 44.2% with HCT-15 colon.

The values above are taken from PubChem BioAssay (NCI).
